# PubChem BioAssay AID624273 (Broad Institute, 2012)
# The campaign covered roughly 1,000 compounds. About 230 (23%) were called active. Another 1% or so got no clear call; they are omitted. No rule for the calls is given here. The list shows a part of the results. Measured potencies and affinities stand elsewhere.
# Molecular target: Long-chain-fatty-acid--AMP ligase FadD28 (Mycobacterium tuberculosis (strain ATCC 25618 / H37Rv)) (UniProt P9WQ59)
# Test: inhibitors of FadD28 bisubstrate probe binding, dose response, biochemical, fluorescence polarization, cherry-pick (AID 624273)
# Conditions: series mostly up to 50 µM
# Chain of Long-chain-fatty-acid--AMP ligase FadD28 (Mycobacterium tuberculosis (strain ATCC 25618 / H37Rv)) (P9WQ59 whole entry, looked up): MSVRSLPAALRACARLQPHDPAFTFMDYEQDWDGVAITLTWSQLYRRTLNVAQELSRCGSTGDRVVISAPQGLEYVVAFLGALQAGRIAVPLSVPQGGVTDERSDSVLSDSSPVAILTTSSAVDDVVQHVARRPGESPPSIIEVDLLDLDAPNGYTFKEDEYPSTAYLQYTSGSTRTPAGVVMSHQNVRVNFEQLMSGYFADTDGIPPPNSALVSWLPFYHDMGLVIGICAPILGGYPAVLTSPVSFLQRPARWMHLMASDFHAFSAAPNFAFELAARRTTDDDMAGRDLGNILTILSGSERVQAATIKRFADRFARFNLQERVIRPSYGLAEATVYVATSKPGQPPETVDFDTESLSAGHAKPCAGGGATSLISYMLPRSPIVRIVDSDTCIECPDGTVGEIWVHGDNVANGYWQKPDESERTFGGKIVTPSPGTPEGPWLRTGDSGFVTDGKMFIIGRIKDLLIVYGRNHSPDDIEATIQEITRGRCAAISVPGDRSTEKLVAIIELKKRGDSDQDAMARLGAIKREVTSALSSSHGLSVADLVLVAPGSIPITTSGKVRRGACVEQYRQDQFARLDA
row,SMILES,outcome
1,COc1ccc(NC(=O)CSc2n[nH]c(-c3ccco3)n2)cc1,inactive
2,O=C1C(=O)c2cccnc2-c2ncccc21,inactive
3,CC(=O)C1C(c2cccc([N+](=O)[O-])c2)C2C(C)=NN=C2CC1(C)O (stereo not given),inactive
4,COc1ccc(N2CCN(S(=O)(=O)c3ccc(-c4cc(C)no4)s3)CC2)cc1,inactive
5,COc1ccc(/C=N/N(Cc2ccccc2)c2ccccc2)cc1O,inactive
6,Cc1ccc(S(=O)(=O)N2CCC(C(=O)NCCCN3CCOCC3)CC2)cc1C,inactive
7,COc1cc(/C=C2\SC(=S)N(NC(=O)c3ccc(O)cc3)C2=O)ccc1O,inactive
8,C=CCn1c(-c2cccn(Cc3ccc(Cl)cc3)c2=O)n[nH]c1=S,inactive
9,O=C(O)c1ccc(N2CC3CC(C2)c2cccc(=O)n2C3)c(NS(=O)(=O)c2cccc(C(F)(F)F)c2)c1 (stereo not given),inactive
10,CN(C(=O)c1ccc(NC(=O)Cc2cccc(NC(=O)C3CCCN(C(=O)c4ccccc4)C3)c2)cc1)C1CC1 (stereo not given),inactive
11,COc1ccc(N2CCN(C(CNC(=O)COc3ccccc3)c3ccco3)CC2)cc1 (stereo not given),inactive
12,O=C(c1ccc(=O)[nH]n1)N1CCN(S(=O)(=O)c2cccc(F)c2)CC1,inactive
13,O=C(N/C(=C/c1ccc(Br)cc1)C(=O)N1CCCC1)c1ccccc1F,inactive
14,FC(F)(F)c1cnc(C(c2ccccn2)c2ncn[nH]2)c(Cl)c1 (stereo not given),inactive
15,COc1cc2c3c(c1)/C(=C1/SC(NC(C)=O)=NC1=O)C(=O)N3C(C)(C)C=C2C,inactive
16,Cc1ccc(NC(=O)C2CC(=O)N(c3ccc4c5c(cccc35)CC4)C2)cc1 (stereo not given),inactive
17,CCc1ccc(CN(C)Cc2nc(Cc3cccc(C(F)(F)F)c3)no2)nc1,inactive
18,CCn1c(C)c(C)c2cc(C(=O)N3CCCC3)ccc21,inactive
19,COc1ccc(C(=O)NCC(=O)OCC(=O)NCc2cccs2)cc1,inactive
20,CCc1ccccc1OCC(=O)Nc1ccc(S(N)(=O)=O)cc1,inactive
21,COc1ccc(CSCC(=O)Nc2ccc(S(=O)(=O)N3CCCCCC3)cc2)cc1,inactive
22,Cn1cc(S(=O)(=O)N2CCCC2)cc1C(=O)NCCc1ccccc1,inactive
23,COc1cccc(OC)c1OCCN(C)C,inactive
24,COc1cccc(CCNCc2ccc(SC)cc2)c1,inactive
25,O=C(NCc1cccnc1)c1cc(-c2ccccc2)on1,inactive
26,CCOc1ccc(S(=O)(=O)N2CCN(C(=S)NCC3CCCO3)CC2)cc1 (stereo not given),inactive
27,Cc1cccc2sc(NNC(=O)c3ccc(S(=O)(=O)N4CCCC(C)C4)cc3)nc12 (stereo not given),inactive

row,SMILES,outcome
1,CN(C)/C=C/C(=O)c1ccc([N+](=O)[O-])c(CS(=O)(=O)c2ccc(Cl)cc2)c1,inactive
2,Cc1cc(C)cc(N(C(=O)C(F)(F)F)C(C(=O)NC2CCCCC2)c2cccs2)c1 (stereo not given),inactive
3,CCc1cccc2c(C(=O)CN3C(=O)NC4(CCCCC4)C3=O)c[nH]c12,inactive
4,Cc1ccc(C)c(C(=O)CN2C(=O)C(=O)N(C3CCCC3)C2=O)c1,inactive
5,O=c1oc2c(CN3CCOCC3)c(O)c(Cl)cc2c2c1CCCC2,inactive
6,CCCCCCCCSc1nnc(CSc2nc3nc(C)cc(C)n3n2)o1,inactive
7,CCc1ccccc1Nc1nc(-c2cccnc2)cs1,inactive
8,CC1CCCCN1C(=O)CCS(=O)(=O)c1cccc2nonc12 (stereo not given),inactive
9,CSc1ccc(NC(=O)Nc2ccc(C(=O)NCC(=O)O)cc2)cc1,inactive
10,CCCCCCCCCCCCCCCC(=O)Nc1ccn(C2OC(CO)C(O)C2O)c(=O)n1 (stereo not given),inactive
11,COc1ccc(-c2noc(CNC(=O)c3ccc4c(c3)OCO4)n2)cc1,inactive
12,O=[N+]([O-])c1cc(C(F)(F)F)ccc1NCCc1c[nH]c2ccc(O)cc12,inactive
13,O=C(C(=O)N1CCCCCC1)c1c[nH]c2ccccc12,inactive
14,Nc1cc(OC(=O)c2ccc(F)cc2)nn1S(=O)(=O)c1ccccc1,inactive
15,COc1ccc(C2C(C#N)=C(N)N(c3ccccc3)C3=C2C(=O)CCC3)cc1Cn1cc([N+](=O)[O-])cn1 (stereo not given),inactive
16,COc1cc(/C=C2\SC(=S)N(NC(=O)c3ccccc3O)C2=O)ccc1O,inactive
17,Cc1ccn2c(CNCCn3cccn3)c(C(=O)N3CCCCCC3)nc2c1,inactive
18,COc1cc2cncc(Cc3ccc(Cl)cc3)c2cc1OC,inactive
19,CC1(C)CC(=O)C(C(c2ccncc2)C2C(=O)CC(C)(C)CC2=O)C(=O)C1,inactive
20,CN1CCN(CCCN2c3ccccc3Sc3ccc(Cl)cc32)CC1,inactive
21,O=C(CSc1nncn1-c1cccnc1)N1CCOCC1,inactive
22,CN(Cc1cccc([N+](=O)[O-])c1)Cc1cccc2ccccc12,inactive
23,CC(=O)NNC(=S)Nc1cccc(F)c1,inactive
24,Cc1cccc(NC(=O)NNC(=O)c2ccc3ccccc3c2O)c1,inactive
25,Cc1ccc(SCCN2CCN(C)CC2)cc1,inactive
26,Cn1ncnc2c(=O)n(C)c(=O)nc1-2,inactive
27,CN(C)c1cccc(NC(=O)c2ccco2)c1,inactive

row,SMILES,outcome
1,COc1ccccc1NC(=O)c1ccc2c(c1)C(=O)N(c1ccccc1OC)C2=O,inactive
2,COCCCN1CN(S(=O)(=O)c2ccc(Cl)cc2)c2nc3ccccc3nc21,inactive
3,CC1CCCC(C)N1CCCNC(=O)c1ccc2nc(N3CCOCC3)sc2c1 (stereo not given),inactive
4,O=C(Nc1nc2ccc(SC(F)F)cc2s1)c1ccc(NS(=O)(=O)c2ccc(F)c(F)c2)cc1,inactive
5,COc1ccc(OC)c(NC(=O)c2ccc(NC(C)=O)cc2)c1,inactive
6,COc1ccc(C(=O)NNC(=O)C(=O)NCc2ccccc2)cc1,inactive
7,Cc1ccc(C)c(C(=O)C(C)OC(=O)c2cccn2C)c1 (stereo not given),inactive
8,O=C(CN1C(=O)c2ccccc2C1=O)N(CCO)Cc1ccccc1,inactive
9,CCCc1nc(N)c(C#N)c(-c2ccco2)c1CC,inactive
10,O=C(COC(=O)c1cccs1)Nc1cccc(S(=O)(=O)N2CCOCC2)c1,inactive
11,COc1ccc(S(=O)(=O)N2CCCCCC2)cc1C(=O)NCc1cccs1,inactive
12,CCOC1=C(C#N)CC2(CC1)c1ccccc1-c1ccccc12,inactive
13,Cc1ccc(C)n1C(CC(=O)O)c1ccc(C#N)cc1 (stereo not given),inactive
14,O=C1C2CC=CCC2C(=O)N1c1ccc(NCCc2ccc(O)cc2)c([N+](=O)[O-])c1 (stereo not given),inactive
15,C=CCOc1cccc(C2C(C(=O)c3ccc(C)o3)=C(O)C(=O)N2CCCn2ccnc2)c1 (stereo not given),inactive
16,COc1ccc(Cl)cc1NC(=S)N(Cc1ccc(C(=O)O)cc1)Cc1ccc(OC)c(OC)c1,inactive
17,O=C(O)c1cc(N/N=C/c2c[nH]c3ccccc23)ccc1Cl,inactive
18,CC(=O)Nc1sc(N/N=C\c2ccccc2)nc1-c1cccs1,inactive
19,CN1CCCC(C(=O)c2ccc(-c3ccccc3)cc2)C1 (stereo not given),inactive
20,O=C(O)c1ccc(N/N=C/C2=Cc3ccccc3OC2)cc1,inactive
21,COc1cc(C(C)=O)ccc1OC(=O)N(C)c1ccccc1,inactive
22,Cc1ccc(S(=O)(=O)N2CCN(C(=O)COC(=O)Cc3cccc(C(F)(F)F)c3)CC2)c(C)c1,inactive
23,Cc1c(N=Cc2c(O)n(CCc3ccc(F)cc3)c(=O)[nH]c2=O)c(=O)n(-c2ccccc2)n1C,inactive
24,Cc1ccc(C)c(C(O)c2ncc(-c3ccccc3F)[nH]2)c1 (stereo not given),inactive
25,CC1=C(C(=O)OCc2ccccc2)C(c2ccccc2Cl)NC(=O)N1C (stereo not given),inactive
26,OC1(c2ccccc2)c2ccccc2-c2ncccc21 (stereo not given),inactive
27,COc1ccc(Cn2c(O)c(C=Nc3ccccc3C(=O)O)c3ccccc3c2=O)cc1,inactive

row,SMILES,outcome
1,O=C(CNC(=S)N(Cc1ccccc1)Cc1cccnc1)N1CCOCC1,inactive
2,CC(C=NNc1ccc([N+](=O)[O-])cn1)=Cc1ccccc1,inactive
3,Fc1ccc(-n2cc(-c3ccccc3)c3c(N4CCOCC4)ncnc32)cc1,inactive
4,FC(F)(F)c1cccc(NC(=S)N2CCN(c3ccccn3)CC2)c1,inactive
5,O=C(NNc1ccc(C2CCCCC2)cc1)C(O)(c1ccccc1)c1cccs1 (stereo not given),inactive
6,O=C(O)c1[nH]c2ccccc2c1C(c1cccc(O)c1)c1c(C(=O)O)[nH]c2ccccc12,inactive
7,Cc1[nH]c2ccccc2c1C(=O)CN1CCSCC1,inactive
8,O=C(Cc1c(F)cccc1Cl)NC1CCN(Cc2ccccc2)CC1,inactive
9,COc1ccc(OC)c(C2CC(=O)Nc3c2c(=O)[nH]c2ncnn32)c1 (stereo not given),inactive
10,CC(Oc1ccc(Cl)cc1Cl)c1nc(-c2ccc(NC(=O)c3ccco3)cc2)no1 (stereo not given),inactive
11,O=c1[nH]c(=S)[nH]c(O)c1/C=C1\C=Nc2ccccc21,inactive
12,CCOC(=O)C(O)(C1C(=O)CC(C)(C)CC1=O)C(F)(F)F (stereo not given),inactive
13,O=C1CC(c2cc(F)ccc2F)c2cc3c(cc2N1)CCC3 (stereo not given),inactive
14,OC1(c2ccc3c(c2)OCO3)CCN(Cc2ccccn2)CC1,inactive
15,C[C@@H]1CN([C@H](C)CO)C(=O)c2cc(NC(=O)Nc3ccc(C(F)(F)F)cc3)ccc2O[C@H]1CN(C)C(=O)Nc1ccc(F)cc1,inactive
16,CCN(C(=O)CSc1nnc(SC)s1)c1c(N)n(Cc2ccccc2)c(=O)[nH]c1=O,inactive
17,O=C(CCCCn1c(=O)c2ccccc2n(CC(=O)Nc2ccc(F)cc2)c1=O)NCc1ccco1,inactive
18,CCN(CC)S(=O)(=O)c1cc(C(=O)Nc2cc(Cl)ccc2N2CCN(C)CC2)ccc1Cl,inactive
19,CCCCCCCCCCCCCCCCCCNc1ccn(C2OC(COP(=O)(O)OCC3OC(n4cc(F)c(=O)[nH]c4=O)CC3O)C(O)C2O)c(=O)n1 (stereo not given),inactive
20,S=C(Nc1ccccc1)N1CCN(c2ccc(N3CCOCC3)nn2)CC1,inactive
21,COc1ccccc1CN1CCN(C(=O)c2ccco2)CC1,inactive
22,N#CC1(NC(=O)COC(=O)C2=COCCO2)CCCCC1,inactive
23,COc1cc(/C=C2\C(=O)ON=C2c2ccccc2)cc(Br)c1O,inactive
24,Cc1ccccc1-c1cc(C(=O)N2CCCC2)c2ccccc2n1,inactive
